# According to paper PMC13541613, “GHT-SELEX demonstrates unexpectedly high intrinsic sequence specificity and complex DNA binding of many human transcription factors”:
# Assays:
# Test in all cases: HT-SELEX; 20 mM HEPES pH 7, 140 mM KCl, 5 mM NaCl, 1 mM K2HPO4, 2 mM MgSO4, 100 uM EGTA, ZnSO4, 0.1% Tween20; room temperature, 1 h; high values mean tight binding
# Settings in all cases: protein: ivt; tags: eGFP (N-terminal); dsDNA, one strand shown
# ZNF721 full-length = ZNF721 full-length (Homo sapiens, UniProt Q8TF20-2 1-923)
# Chain of ZNF721 full-length (Q8TF20 other isoform, or with tags, fused parts or gaps): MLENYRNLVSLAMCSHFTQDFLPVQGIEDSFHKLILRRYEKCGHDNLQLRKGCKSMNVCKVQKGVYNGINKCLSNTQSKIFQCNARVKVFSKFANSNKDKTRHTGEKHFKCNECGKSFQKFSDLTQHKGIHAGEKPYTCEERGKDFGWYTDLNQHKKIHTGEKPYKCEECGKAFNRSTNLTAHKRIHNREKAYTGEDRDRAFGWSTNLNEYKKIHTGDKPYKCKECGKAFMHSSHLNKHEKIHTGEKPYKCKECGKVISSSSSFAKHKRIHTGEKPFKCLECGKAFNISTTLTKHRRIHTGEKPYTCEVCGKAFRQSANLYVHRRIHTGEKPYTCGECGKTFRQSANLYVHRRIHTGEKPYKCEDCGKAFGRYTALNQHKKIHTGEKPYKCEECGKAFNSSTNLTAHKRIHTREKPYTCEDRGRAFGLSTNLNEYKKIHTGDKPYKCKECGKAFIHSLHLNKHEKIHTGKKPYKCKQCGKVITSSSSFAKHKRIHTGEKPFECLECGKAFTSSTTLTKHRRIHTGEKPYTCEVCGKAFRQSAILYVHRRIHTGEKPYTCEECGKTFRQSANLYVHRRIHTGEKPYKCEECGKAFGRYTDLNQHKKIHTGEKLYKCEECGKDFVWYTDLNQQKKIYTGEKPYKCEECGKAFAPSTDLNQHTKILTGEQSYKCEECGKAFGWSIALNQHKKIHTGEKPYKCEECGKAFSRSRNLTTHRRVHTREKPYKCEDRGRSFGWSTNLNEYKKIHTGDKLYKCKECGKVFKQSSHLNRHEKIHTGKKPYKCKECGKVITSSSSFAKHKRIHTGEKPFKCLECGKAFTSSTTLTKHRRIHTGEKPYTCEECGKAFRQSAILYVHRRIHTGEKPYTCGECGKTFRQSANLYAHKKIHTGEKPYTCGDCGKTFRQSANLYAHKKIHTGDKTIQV
# Method in brief: (§1)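 A tagged transcription factor, either full-length or its DNA-binding-domain fragment, was made in HEK293 lysate or cell-free extract, immobilised on beads and incubated with a randomized 40-base DNA library for 1 h at room temperature in HEPES/KCl low-stringency buffer containing Tween20. Washed beads were heat-eluted, and the bound DNA was PCR-amplified over successive cycles and Illumina-sequenced at ~3 million 60 bp reads per sample. The binding signal is the relative k-mer count in selected reads, where a higher value means tighter binding.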
# ZNF721 DBD1 = ZNF721 DBD1 (Homo sapiens, UniProt Q8TF20-2 29-461)
# Chain of ZNF721 DBD1 (Q8TF20 17-449): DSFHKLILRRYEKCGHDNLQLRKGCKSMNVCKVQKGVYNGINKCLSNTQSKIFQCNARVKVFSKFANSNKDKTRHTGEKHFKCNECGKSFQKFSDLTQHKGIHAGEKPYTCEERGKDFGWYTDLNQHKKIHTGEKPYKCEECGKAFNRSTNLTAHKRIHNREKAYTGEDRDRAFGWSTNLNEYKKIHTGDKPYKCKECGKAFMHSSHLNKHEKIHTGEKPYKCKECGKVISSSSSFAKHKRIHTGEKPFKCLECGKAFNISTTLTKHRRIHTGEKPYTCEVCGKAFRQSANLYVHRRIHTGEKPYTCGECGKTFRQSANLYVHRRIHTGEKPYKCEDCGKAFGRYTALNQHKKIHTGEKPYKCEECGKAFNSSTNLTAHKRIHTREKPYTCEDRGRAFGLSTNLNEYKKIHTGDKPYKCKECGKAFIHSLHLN
# Method in brief: as §1
# ZNF721 DBD2 = ZNF721 DBD2 (Homo sapiens, UniProt Q8TF20-2 395-923)
# Chain of ZNF721 DBD2 (Q8TF20 383-911): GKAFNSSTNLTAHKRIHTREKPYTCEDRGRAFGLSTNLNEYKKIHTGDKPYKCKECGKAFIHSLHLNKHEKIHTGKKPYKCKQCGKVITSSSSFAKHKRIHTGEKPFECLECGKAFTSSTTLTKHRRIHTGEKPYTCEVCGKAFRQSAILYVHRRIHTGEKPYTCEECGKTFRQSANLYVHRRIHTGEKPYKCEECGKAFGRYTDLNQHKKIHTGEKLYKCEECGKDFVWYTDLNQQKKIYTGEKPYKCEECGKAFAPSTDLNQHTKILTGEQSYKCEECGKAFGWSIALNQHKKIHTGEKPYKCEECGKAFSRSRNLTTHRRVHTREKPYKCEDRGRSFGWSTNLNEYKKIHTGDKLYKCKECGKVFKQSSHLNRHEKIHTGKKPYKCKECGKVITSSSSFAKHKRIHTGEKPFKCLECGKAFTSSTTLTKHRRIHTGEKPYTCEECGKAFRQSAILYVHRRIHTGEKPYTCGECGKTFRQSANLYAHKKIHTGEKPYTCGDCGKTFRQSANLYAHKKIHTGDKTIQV
# Method in brief: as §1
Sequence,binding signal (ZNF721 full-length) [relative 10-mer count],binding signal (ZNF721 DBD1) [relative 10-mer count],binding signal (ZNF721 DBD2) [relative 10-mer count]
AAGCAGCATA,0.179,0.00216,0.199
CCCCCCACGC,0.139,0.00404,0.00324
GCCCCTCCCC,0.144,0.00596,0.00551
ACCGCCCCAC,0.103,0.0033,0.00252
GGGGTGGGGA,0.194,0.0094,0.00264
CCCTCCCCAC,0.217,0.00977,0.00863
CAGGGGTGGG,0.103,0.00482,0.00419
CCCACAACCC,0.106,0.00431,0.00348
CTCCCCCCCA,0.117,0.005,0.00587
ACCCCCACAC,0.108,0.00312,0.00527
CCAACCCCAC,0.128,0.00482,0.00288
AGGGTGGTGG,0.142,0.00642,0.00455
CCACCCCAGC,0.102,0.00372,0.00252
AGAAAAAACA,0.12,0.00211,0.0902
ACCCCCTCCC,0.158,0.00807,0.00503
AAAAAGCAGT,0.497,0.0214,0.383
CCCACCATCC,0.152,0.00647,0.00527
CCACCCACCC,0.415,0.0173,0.00587
AACAGCATGA,0.198,0.00188,0.308
CCCCAACCCA,0.13,0.00482,0.00384
CATACCCAAA,0.103,0.00583,0.0665
AAAAAAAGCA,0.612,0.037,0.246
GCCCCCGCCC,0.146,0.00527,0.00132
ACCCCCCCAC,0.169,0.00697,0.00695
CCCCCGCACC,0.146,0.00527,0.00419

Sequence,binding signal (ZNF721 full-length) [relative 10-mer count],binding signal (ZNF721 DBD1) [relative 10-mer count],binding signal (ZNF721 DBD2) [relative 10-mer count]
ACGAAAAAAG,0.126,0.0251,0.0417
AAAAAGCTCA,0.112,0.0408,0.00407
CCCCCCGCAC,0.115,0.00372,0.00348
CACGCCCCCC,0.123,0.00454,0.00635
CCCACCCGCC,0.216,0.00794,0.00539
CACCGCCCCC,0.171,0.00803,0.003
CCCCCCTACC,0.127,0.00569,0.0036
CCGCCCCCCG,0.128,0.0039,0.0024
CCCCCAACCA,0.118,0.00477,0.00503
GCATACCCAA,0.217,0.00968,0.192
CTCCTCCCCC,0.119,0.00633,0.00216
AGGGGTGGTG,0.139,0.00532,0.00407
TAAAAAAGCA,0.179,0.00816,0.114
CCCACCCCGC,0.212,0.0094,0.00336
CCCACCCCCG,0.214,0.00771,0.00264
CCACCCTACC,0.115,0.00688,0.00839
CGAAAAAAGC,0.221,0.0584,0.0645
AAGCGTACCC,0.208,0.104,0.0138
CCCGCCCCCC,0.264,0.00982,0.0018
CCCCTCACCC,0.187,0.00711,0.00503
CCCCCGCCGC,0.128,0.00436,0.00168
CCAAAAAAAC,0.106,0.0017,0.082
ATGTGTATGA,0.12,0.124,0.0018
CACCCCTCCC,0.181,0.00826,0.00336
AAAAAAGGCA,0.18,0.00284,0.13

Sequence,binding signal (ZNF721 full-length) [relative 10-mer count],binding signal (ZNF721 DBD1) [relative 10-mer count],binding signal (ZNF721 DBD2) [relative 10-mer count]
AAAAGCAGCA,0.304,0.00578,0.296
ACCACCCCGC,0.104,0.00358,0.00252
CTTCATACAC,0.291,0.384,0.00132
CCCCCCCCCG,0.112,0.00303,0.00156
ACCCCAACCC,0.128,0.00463,0.00348
ACCCACCCCT,0.134,0.00541,0.00324
TCCCCACCCA,0.122,0.00495,0.00431
AAGCGTCTCC,0.163,0.084,0.0107
CACCAACCCC,0.123,0.00404,0.00407
AAAAAGCATA,0.182,0.0303,0.0372
AAAAACAGTA,0.176,0.00119,0.212
CCCCGCCGCC,0.175,0.00541,0.0012
CCACCCCATC,0.11,0.00509,0.00791
CCCCACCCCA,0.297,0.0112,0.00288
CTCCCCCCGC,0.114,0.00468,0.00144
CACACCCACC,0.135,0.00651,0.00695
CCCACCAACC,0.171,0.00794,0.00563
CCCACCCGCA,0.109,0.00316,0.00563
AAAGCGTACC,0.109,0.0281,0.0144
CCACCCCCGC,0.203,0.0072,0.00264
AAAAAGAGCA,0.108,0.0078,0.0193
CCGCACCCCC,0.152,0.00569,0.00156
AAAAGCAGTA,0.17,0.0204,0.117
GAAAAAAAAA,0.142,0.0136,0.0513
